The panel holds about 79,000 compounds, 15% with a hit somewhere; the sample as a whole holds those more often. Activity calls are given as the source filed them. Rule as the data show it: active = growth inhibition above about 70%; inactive = the rest.
Tests used:
[1] = NCI Yeast Anticancer Drug Screen. Data for the rad50 strain (AID 155);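 also: 0% = growth of vehicle-only cultures of the same strain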; conditions: S. cerevisiae rad50 strain growth inhibition, stronger effect = higher value
Outline: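 Relative growth inhibition (compound vs vehicle) was measured in yeast with a defined repair-gene alteration.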

[2] = NCI Yeast Anticancer Drug Screen. Data for the mec2-1 strain (AID 157); conditions: S. cerevisiae mec2-1 strain, stronger effect = higher value
Outline: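 mec2-1 yeast strain, carrying an alteration in DNA damage repair or cell cycle control, was exposed to compounds; growth inhibition was measured relative to vehicle-treated controls.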

[3] = NCI Yeast Anticancer Drug Screen. Data for the sgs1 mgt1 strain (AID 161);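 also: 0% = growth of cultures given vehicle only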; conditions: S. cerevisiae sgs1 mgt1 strain, stronger effect = higher value
Outline: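 Percent growth inhibition was derived by comparing compound-exposed mutant yeast with vehicle-exposed cultures. The strain carries alterations in DNA damage repair.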

[4] = NCI Yeast Anticancer Drug Screen. Data for the cln2 rad14 strain (AID 165);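 also: 0% = growth equal to vehicle treated cultures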; conditions: S. cerevisiae cln2 rad14 strain, stronger effect = higher value
Outline: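 Yeast carrying cln2 and rad14 alterations (cell cycle control and DNA damage repair) were exposed to compounds. Growth inhibition was measured against vehicle-treated controls.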

[5] = NCI Yeast Anticancer Drug Screen. Data for the bub3 strain (AID 167); conditions: S. cerevisiae bub3 mutant strain, stronger effect = higher value
Outline: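 Screening used yeast with an engineered genetic alteration affecting cell cycle control. Compound-exposed cultures were compared with vehicle cultures, and reduced growth was taken as inhibition.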

[6] = NCI Yeast Anticancer Drug Screen. Data for the mlh1 rad18 strain (AID 175); conditions: S. cerevisiae mlh1 rad18 strain growth inhibition, stronger effect = higher value
Outline: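 Growth inhibition of the yeast strain was measured after compound exposure and expressed relative to vehicle-treated controls. The strain carries defined defects in DNA damage repair.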

[7] = at 5.0 µM (retest, dose inferred, filed as 0.5)
[8] = at 50.0 µM (retest, dose inferred, filed as 5.0)

Measured: growth inhibition

CC(C)c1ccc(Nc2n[nH]c(=S)s2)cc1
active: [1]; [8] 82% | [1]; at 50.0 µM 86.1% | [2]; [8] 79% | [2]; at 50.0 µM 83% | [3]; at 50.0 µM 87.8% | [4]; [8] 85% | [4]; at 50.0 µM 84.6% | [5]; [8] 94% | [5]; at 50.0 µM 87.5% | [6]; [8] 82% | [6]; at 50.0 µM 84.1%
inactive: [1]; [7] 39% | [2]; [7] 32% | [3]; [7] 35% | [3]; [8] 68% | [4]; [7] 22% | [5]; [7] 33% | [6]; [7] 41%

S=C1SCN(Cc2cccs2)CN1Cc1cccs1
active: [1]; [8] 95% | [1]; at 50.0 µM 71.2% | [2]; [8] 96% | [2]; at 50.0 µM 71.5% | [3]; [8] 99% | [3]; at 50.0 µM 77.7% | [4]; [8] 73% | [5]; [8] 91% | [5]; at 50.0 µM 80.7% | [6]; [8] 96% | [6]; at 50.0 µM 74.7%
inactive: [1]; [7] 58% | [2]; [7] 42% | [3]; [7] 55% | [4]; [7] 23% | [4]; at 50.0 µM 30.4% | [5]; [7] 37% | [6]; [7] 63%

CN(C)CCN(C)CC(C)(C)C(=O)/C=C/c1ccc(Cl)c(Cl)c1
inactive: [1]; [7] 13% | [2]; [7] 4% | [3]; [7] 6% | [3]; at 50.0 µM 56.2% | [4]; [7] -3% | [4]; at 50.0 µM 8.2% | [5]; [7] 6% | [6]; [7] 8%
active: [1]; [8] 99% | [1]; at 50.0 µM 96.8% | [2]; [8] 99% | [2]; at 50.0 µM 78.1% | [3]; [8] 99% | [4]; [8] 98% | [5]; [8] 99% | [5]; at 50.0 µM 92.5% | [6]; [8] 99% | [6]; at 50.0 µM 70.5%

CC(=O)N1CC(=O)NC1=S
inactive: [1]; [7] -10% | [1]; [8] -18% | [1]; at 50.0 µM 69.6% | [2]; [7] -11% | [2]; [8] -14% | [2]; at 50.0 µM 39.9% | [3]; [7] -5% | [3]; [8] -17% | [3]; at 50.0 µM 25.3% | [4]; [7] -4% | [4]; [8] 7% | [4]; at 50.0 µM 53.1% | [5]; [7] -36% | [5]; [8] -12% | [5]; at 50.0 µM 5.45% | [6]; [7] -24% | [6]; [8] -33% | [6]; at 50.0 µM 67.3%

Cc1ccc(/C=C2\CNC/C(=C\c3ccc(C)cc3)C2=O)cc1
inactive: [1]; [7] 68% | [2]; [7] 54% | [4]; [7] 55%
active: [1]; [8] 96% | [1]; at 50.0 µM 86% | [2]; [8] 98% | [2]; at 50.0 µM 86.4% | [3]; [7] 76% | [3]; [8] 98% | [3]; at 50.0 µM 90.5% | [4]; [8] 91% | [4]; at 50.0 µM 77.2% | [5]; [7] 75% | [5]; [8] 97% | [5]; at 50.0 µM 87.2% | [6]; [7] 78% | [6]; [8] 97% | [6]; at 50.0 µM 83.8%

Oc1ccc2ccccc2c1N=Nc1ccccn1
inactive: [1]; [7] 35% | [2]; [7] -4% | [3]; [7] 19% | [4]; [7] 10% | [5]; [7] -26% | [6]; [7] 27%
active: [1]; [8] 91% | [1]; at 50.0 µM 98.2% | [2]; [8] 96% | [2]; at 50.0 µM 96.7% | [3]; [8] 96% | [3]; at 50.0 µM 97.3% | [4]; [8] 94% | [4]; at 50.0 µM 92.8% | [5]; [8] 92% | [5]; at 50.0 µM 96.7% | [6]; [8] 94% | [6]; at 50.0 µM 97.7%

COc1cc(-c2ccc(-[n+]3nc(-c4ccc([N+](=O)[O-])cc4)nn3-c3ccc([N+](=O)[O-])cc3)c(OC)c2)ccc1-[n+]1nc(-c2ccc([N+](=O)[O-])cc2)nn1-c1ccc([N+](=O)[O-])cc1
active: [1]; [7] 95% | [1]; [8] 94% | [1]; at 50.0 µM 89.5% | [2]; [7] 98% | [2]; [8] 98% | [2]; at 50.0 µM 91.4% | [3]; [7] 94% | [3]; [8] 96% | [3]; at 50.0 µM 90.2% | [4]; [7] 96% | [4]; [8] 97% | [4]; at 50.0 µM 88.5% | [5]; [7] 97% | [5]; [8] 97% | [5]; at 50.0 µM 90.2% | [6]; [7] 97% | [6]; [8] 96% | [6]; at 50.0 µM 90%

CN=C(N)N/N=C(\c1ccccc1)c1ccc(Br)cc1
inactive: [1]; [7] 11% | [1]; [8] 51% | [1]; at 50.0 µM 46.4% | [2]; [7] 8% | [2]; [8] 39% | [3]; [7] 13% | [3]; [8] 43% | [3]; at 50.0 µM 16.9% | [4]; [7] 18% | [4]; [8] 33% | [4]; at 50.0 µM 12.3% | [5]; [7] 5% | [5]; [8] 63% | [5]; at 50.0 µM 1.9% | [6]; [7] 10% | [6]; [8] 64% | [6]; at 50.0 µM -2.1%
active: [2]; at 50.0 µM 71%

S=C(S)OCN1CCOCC1
active: [1]; [7] 80% | [1]; at 50.0 µM 98.1% | [2]; at 50.0 µM 98.2% | [3]; [7] 70% | [3]; at 50.0 µM 96.8% | [4]; at 50.0 µM 97.3% | [5]; at 50.0 µM 98.8% | [6]; at 50.0 µM 98.2%
inactive: [1]; [8] 32% | [2]; [7] 59% | [2]; [8] 23% | [3]; [8] 28% | [4]; [7] 58% | [4]; [8] 20% | [5]; [7] 55% | [5]; [8] 27% | [6]; [7] 51% | [6]; [8] 35%

CN1CCc2cc3c(c4c2C1C(O)c1ccccc1-4)OCO3 (stereo not given)
inactive: [1]; [7] 17% | [1]; [8] 32% | [1]; at 50.0 µM 31.4% | [2]; [7] 12% | [2]; [8] 9% | [2]; at 50.0 µM 17.7% | [3]; [7] 9% | [3]; [8] 7% | [3]; at 50.0 µM 26.6% | [4]; [7] 7% | [4]; [8] 17% | [4]; at 50.0 µM 31.8% | [5]; [7] 7% | [5]; [8] 27% | [5]; at 50.0 µM 36.6% | [6]; [7] 13% | [6]; [8] 11% | [6]; at 50.0 µM 15%
